Screens as filed in PubChem.
Rows were chosen to be rich in hits. Some 2.5% of all compounds tested hit in one or more screens of this group.
Efflux pump inh = blocks antifungal efflux pumps in multiplex yeast assay. S. cerevisiae Candida pump triplex, Nile Red efflux. inhibition, % at 10 µM. 330,000 compounds, 0.44% hits. AID 485275;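 active = plate passing quality check with inhibition over a set limit, or well fluorescence over plate mean plus 4 SD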;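 note: Nile Red retained in pooled yeast measured as flow cytometry median fluorescence; 0% = buffer negative control and 100% = Enniatin B positive control; higher means more Nile Red kept so more efflux inhibition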
AI-2 QS mod = modulates the Vibrio harveyi AI-2 quorum sensing system; Vibrio harveyi JMH597 AI-2 luminescence/OD600 ratio, 9 h; hits give low values; strain lacks LuxN and CqsS sensors; 0 = neutral-control median; activity change, % at 7.5 µM; 300,000 compounds, 0.4% hits; AID 2094; in the data active = activity change below about -75%, passing the limit was not always enough;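 note: luminescence divided by OD600 gain over 9 h not by final OD600 alone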
V-ATPase pH = yeast V-ATPase proton transport regulation by pHLuorin; AID 504577; S. cerevisiae, pHLuorin cytosolic pH fluorescence; 350,000 compounds, 0.37% hits; response, % at 10 µM; in the data active = response mostly above about 7.3%, no sharp cut-off; inactive = mostly below about 5.4%; note: actives read high
ATG4B inh = ATG4B (human) cysteine protease inhibition; Q9Y4P1; ATG4B cleavage of LC3-PLA2, NBD-HPC fluorescence, 1 h; inhibition, % at 8.33 µM; 340,000 compounds, 0.51% hits; in the data active = inhibition above about 40%
Target sequence (Q9Y4P1 whole entry, looked up): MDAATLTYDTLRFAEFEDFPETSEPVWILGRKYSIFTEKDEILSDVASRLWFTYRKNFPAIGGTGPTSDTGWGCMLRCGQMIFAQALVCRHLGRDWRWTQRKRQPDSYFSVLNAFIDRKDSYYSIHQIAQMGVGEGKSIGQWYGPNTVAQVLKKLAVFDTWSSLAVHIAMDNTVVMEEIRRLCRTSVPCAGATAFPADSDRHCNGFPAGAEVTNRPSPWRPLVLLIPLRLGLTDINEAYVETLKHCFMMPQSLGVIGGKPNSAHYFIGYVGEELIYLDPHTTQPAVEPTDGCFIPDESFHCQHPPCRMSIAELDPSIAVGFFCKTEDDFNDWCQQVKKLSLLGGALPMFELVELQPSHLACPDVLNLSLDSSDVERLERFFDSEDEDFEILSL
Mot1-301 SUMO = inhibitors of SUMOylation pathway: yeast Mot1-301 growth rescue. 320,000 compounds, 1% hits. S. cerevisiae Mot1-301 growth rescue, ATP luminescence, 38.5C; percent above DMSO median, 100 means doubled. growth rescue, % at 18.8 µM. AID 2716;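 active = every valid replicate shows activation above 250% relative to neutral control wells; inactive = the rest, any valid replicate at or below 250%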;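 note: OY570 slx delta 5 strain wells were the positive control but not used for scaling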
ATG4B conf = ATG4B (human) inhibition, single-dose confirmed; inhibition, % at 8.33 µM; 320 compounds, 92% hits; shares compounds with ATG4B inh; ATG4B protease fluorescent substrate cleavage assay; in the data active = inhibition above about 39%
PLA2 ctr = PLA2 (human) inhibition in ATG4B counter-screen | shares compounds with ATG4B inh | purified PLA2, NBD-C6-HPC fluorescence, 45 min | inhibition, % at 8.33 µM | 1,600 compounds, 66% hits | AID 588402; in the data active = inhibition above about 50%
Target sequence (P04054 whole entry, looked up): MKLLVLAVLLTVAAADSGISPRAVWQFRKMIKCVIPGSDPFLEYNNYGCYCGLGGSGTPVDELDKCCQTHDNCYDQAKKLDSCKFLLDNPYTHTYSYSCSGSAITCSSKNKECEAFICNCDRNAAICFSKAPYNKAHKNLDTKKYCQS
Starred values were filed as active, the others as inactive; i = inactive; ? = inconclusive; · = no result shown.

SMILES	Efflux pump inh	AI-2 QS mod	V-ATPase pH	ATG4B inh	Mot1-301 SUMO	PLA2 ctr	others
C[C@@]12CCC=C[C@H]1[C@H](c1ccccc1Br)N(Cc1ccccc1)C2=O	0	·	2	48*	·	79*
Cc1c(NC(=O)c2ccccc2NC(=O)COc2ccccc2)cccc1C(=O)O	3	42	-2	40*	-5	-14
Cc1cccc(-n2cnc3cc(C(=O)N4CCc5ccccc54)ccc32)c1	1	27	-3	62*	-8	64*
CC(C(=O)Nc1ccc(C(=O)O)c(O)c1)N1C(=O)/C(=C\c2ccco2)SC1=S (configuration not stated)	0	14	1	48*	3	12	ATG4B conf=62*
CCN1CCN(c2nc3c(C)cccn3c(=O)c2/C=C(\C#N)S(=O)(=O)c2ccccc2)CC1	0	35	-1	50*	-13	52*
Nc1c(C(=O)Nc2ccc3c(c2)OCCO3)nnn1Cc1cccc(Br)c1	0	21	4	41*	10	48
CC1Oc2ccccc2N(CC(=O)Nc2ccc3c(c2)OCCO3)C1=O (configuration not stated)	0	14	-1	-4	4	·
CC(C)c1ccc(NC2CCCN(C(=O)c3cc(C(C)C)nc(N)n3)C2)cc1 (configuration not stated)	0	-6	5	75*	-2	77*
COC(=O)c1ccc(CSc2nc3c(c(=O)n2-c2ccc(C)cc2)SCC3)o1	0	17	-2	48*	9	70*
CC1(C)Cc2c(sc3c2c(=N)n(Cc2ccco2)c(=O)n3CC(=O)Nc2cccc(Cl)c2)CO1	0	5	-1	53*	0	60*
CC1(C(=O)O)CCC(C(=O)N2CCOCC2)C1(C)C (configuration not stated)	0	17	2	-6	6	·
O=C(Nc1ccc2nc(-c3ccco3)c(-c3ccco3)nc2c1)NC1CC1	·	10	10	55*	·	60*
Cc1c(CCC(=O)O)c(=O)oc2cc3occ(C(C)(C)C)c3cc12	0	18	3	44*	34	61*
c1cncc(-c2nnc(SCc3nc4ccccc4[nH]3)o2)c1	0	15	-2	-2	-5	·
Cc1ccc(C(=O)O/N=C2\CCCc3ccccc32)cc1	0	22	2	43*	-3	48	ATG4B conf=58*
CCSc1ccccc1C(=O)NCc1ccco1	0	9	1	-16	36	·
NC(=O)C1Cc2ccccc2CN1C(=O)c1cc(C2CC2)nn1-c1ccccc1 (configuration not stated)	0	·	4	92*	4	92*
COc1ccc(-c2nnc3sc(COc4ccccc4)nn23)cc1	0	3	-1	-10	-4	·
COc1ccc(-c2nc(NC(=O)c3n[nH]c(=O)c4ccccc34)sc2C)cc1	0	17	5	10	-22	·
CCC1(C)SC(N)=NN1C(C)=O (configuration not stated)	0	5	1	-2	-9	·
O=C1CCC(C(=O)N2CCCC(C(=O)c3ccc4c5c(cccc35)CC4)C2)=NN1 (configuration not stated)	0	5	2	9	5	·
CCCCOc1ccccc1C(=O)N(Cc1ccc(C)o1)C1CCS(=O)(=O)C1 (configuration not stated)	0	20	1	1	72	·
FC(F)(F)c1cccc(NC(=S)NNC(=S)NCc2ccccc2)c1	0	-1	-2	42*	4	50
S=C(NCc1ccccc1)NC1CCCCC1	0	-64	3	4	-5	·
CCc1ccccc1NNC(=O)c1snnc1C	0	-26	0	-1	107	·
SMILES	Efflux pump inh	AI-2 QS mod	V-ATPase pH	ATG4B inh	Mot1-301 SUMO	PLA2 ctr	others
CCOC(=O)c1c(/N=C/C2=C(O)CC(C)(C)CC2=O)sc(C)c1C	0	16	-5	62*	21	16	ATG4B conf=69*
CC(C)c1ccc(NC2CCCN(C(=O)c3ccc(N4CCOCC4)cc3)C2)cc1 (configuration not stated)	0	11	4	77*	1	82*
CC1Sc2ccc(C(=O)NCc3ccccn3)cc2NC1=O (configuration not stated)	0	·	-1	6	17	·
Cc1nn2c(N)c(-c3ccccc3)cnc2c1-c1ccc(Cl)cc1	0	6	0	13	-3	·
Cc1cc(C)c(C)c(S(=O)(=O)Nc2ccccc2C(=O)NCCCN2CCOCC2)c1C	0	-6	-2	-10	-3	·
COC(=O)c1sc2ccccc2c1NC(=O)c1ccc(S(=O)(=O)N2CCC(C)CC2)cc1	0	17	-4	3	-4	·
CC(C)Cn1c(=O)c(C(=O)N/N=C/c2cccc(F)c2)c(O)c2ccccc21	0	4	1	10	36	·
CC(C)c1ccc(NC2CCCN(C(=O)c3ccoc3)C2)cc1 (configuration not stated)	0	-10	-2	56*	-10	60*
Cc1sc2nc3c(SC(C)C(=O)O)cc(C(=O)c4ccccc4O)cn3c(=O)c2c1C (configuration not stated)	0	20	-1	52*	-17	53*
C=CCn1c(SCC(=O)Nc2cc(Cl)ccc2C(=O)O)nc2sc(C)c(C)c2c1=O	0	·	10	61*	0	53*
Cc1nn(Cc2ccccc2)c2ncccc12	0	29	2	6	-1	·
CCN1C(=O)c2cccc3c(S(=O)(=O)Nc4ccccc4)ccc1c23	0	1	-3	-7	-10	·
COc1ccc(OC)c(NC2c3ccccc3C(=O)N2c2cccnc2)c1 (configuration not stated)	0	4	5	5	0	·
Nc1ccc2c(c1)C(=O)C(=O)c1ccccc1-2	0	?	-1	78*	91	11	ATG4B conf=27
Cc1cc(Br)ccc1S(=O)(=O)n1ccnc1C	0	28	0	2	11	·
CN1/C(=C/c2cccc[n+]2C)Sc2ccccc21	0	24	-1	1	-24	·
O=S(=O)(NC1CCCCC1Oc1ccccc1)c1ccccc1 (configuration not stated)	0	20	-1	9	4	·
CCn1c(CNC(=O)c2ccccc2Br)nnc1SCC(=O)Nc1nncs1	0	29	7	-6	7	·
Cc1sc2nc(SCc3nnc(-c4cccs4)o3)n(C3CCCC3)c(=O)c2c1C	0	20	-6	44*	-11	66*
